# In ChEMBL document CHEMBL1157539, “Thousands of chemical starting points for antimalarial lead identification” (Nature, 2010):
# What was measured:
# Type in all cases: functional
# [1] = system: Plasmodium falciparum; experiment: GSK_TCMDC: Inhibition of Plasmodium falciparum 3D7 in whole red blood cells, using parasite LDH activity as an index of growth. Test compounds present at 2uM
# [2] = system: Plasmodium falciparum; experiment: GSK_TCMDC: Inhibition of Plasmodium falciparum Dd2 in whole red blood cells, using parasite LDH activity as an index of growth. Test compounds present at 2uM
# [3] = system: HepG2; experiment: GSK_TCMDC: Percent inhibition of human HepG2 cell line. Test compounds present at 10uM.
SMILES,Inhibition [1],Inhibition [2],Inhibition [3]
CCCc1cc(Cc2cnc(N)nc2N)cc(CC)c1OC.Cl,97%,1%,4%
Cc1ccc(NC(=O)c2ccc(-c3cc4cc(Cl)c(Cl)cc4[nH]3)cc2)cc1OCCN1CCCC1.O=C(O)C(F)(F)F,100%,90%,7%
CN(C)c1ccc(CN2CCC(CNC(=O)c3cc(-c4ccccc4Cl)cs3)C2)cc1.O=C(O)C(F)(F)F (stereo not drawn),91%,5%,29%
CCOc1cc(-c2nnc3[nH]c(=O)n(C)c(=O)c3n2)ccc1OC(C)C,97%,86%,15%
CCOC(=O)c1ccc(NC(=O)c2ccccc2C(=O)O)cc1,92%,0%,2%
O=C(CCc1cccnc1)Nc1cccc(-c2ccc(-c3nc4cc(C(F)(F)F)ccc4[nH]3)s2)c1,89%,13%,35%
COc1ccc2nccc([C@@H](O)CN3CCC(NCc4ccc5c(c4)OCCO5)CC3)c2c1.O=C(O)C(=O)O,100%,92%,9%
CCCN(CCCN(CCCN(CCC)C(C)C)c1cc(C)nc(Nc2ccc(Cl)cc2)n1)C(C)C.O=C(O)C(=O)O,100%,99%,39%
C=CCN1C(=O)c2[nH]nc(-c3cc(C)c(C)cc3O)c2C1c1cccc(Br)c1 (stereo not drawn),90%,82%,0%
Cc1cccc2nc(-c3cccc(-c4ccc(CNCc5ccccc5)cc4)c3)[nH]c12.O=C(O)C(F)(F)F,99%,100%,33%
Br.C[C@@H](COc1ccc(-c2ccccc2)cc1)CON1C(N)=NC(N)=NC1(C)C,96%,96%,62%
Br.CC(CCON1C(N)=NC(N)=NC1(C)C)c1ccc(Cl)c(Cl)c1 (stereo not drawn),98%,97%,60%
COc1ccc(C2C(C(=O)OC3CCCC3)=C(C)NC3=C2C(=O)CCC3)cc1Br (stereo not drawn),94%,77%,0%
Cc1cc(N[C@@H](Cc2ccccc2)C(=O)NCCCOC(C)C)nc(NCC2CCCCC2)n1.O=C(O)C(F)(F)F,94%,25%,17%
N#Cc1ccc(-c2ccc(C(=O)NCCCCN3CCC(c4nc5ccccc5[nH]4)CC3)cc2)cc1,92%,13%,43%
CCOc1cc2c(cc1OCC)C(c1ccc(O)c(Cl)c1)NCC2.Cl (stereo not drawn),98%,98%,6%

SMILES,Inhibition [1],Inhibition [2],Inhibition [3]
CCOc1ccc(CCC(=O)O)cc1OCC,94%,0%,60%
CC(C)Oc1cc2c(cc1NS(=O)(=O)c1ccc(-c3ccc(Cl)cc3)cc1)CCN(C)CC2.Cl,99%,65%,100%
O=C(O)C(F)(F)F.O=[N+]([O-])c1cccc(CNCC2CCN(Cc3ccc(Cl)c(Cl)c3)CC2)c1,100%,41%,9%
COc1ccc(Nc2nc(N/N=C/c3ccc(-c4ccc([N+](=O)[O-])cc4)o3)nc(Nc3ccccc3)n2)cc1,100%,17%,0%
Cc1cc(N[C@@H](CC(C)C)C(=O)NCCOc2ccccc2)nc(Nc2ccccc2)n1.O=C(O)C(F)(F)F,93%,9%,9%
OC(CNCc1ccccc1OCc1ccccc1)c1cccc(I)c1 (stereo not drawn),100%,100%,2%
O=C(c1cccs1)N1CCN(c2ccc([N+](=O)[O-])c(NC3CC3)c2)CC1,100%,95%,0%
COCCN1CCN(Cc2ccc(-c3ccc(-c4nc5cccc(C)c5[nH]4)s3)cc2)CC1.O=C(O)C(F)(F)F,95%,52%,32%
Oc1ccc(CCNc2nc(N/N=C/c3ccc(Cl)cc3)nc(N3CCNCC3)n2)cc1,100%,68%,14%
COc1ccc(CNC2CCN(C)CC2)cc1-c1ccc(S(=O)(=O)NC2CCC2)s1.O=C(O)C(F)(F)F,100%,94%,32%
COc1ccc(CNC2CCN(C)CC2)cc1-c1ccc(OC)c(S(=O)(=O)NCc2ccccc2)c1.O=C(O)C(F)(F)F,99%,95%,10%
CC(C)Oc1cc2c(cc1NS(=O)(=O)c1ccc(-c3cccs3)cc1)CCN(C)CC2.Cl,88%,9%,9%
O=C(NCCc1ccccc1)N(Cc1ccccc1-c1cccc(CNC2CCCC2)c1)C1CCN(Cc2ccccc2)CC1.O=C(O)C(F)(F)F,95%,87%,31%
COC[C@H]1CCCN1Cc1ccc(-c2ccc(-c3nc4ccccc4[nH]3)s2)cc1,95%,58%,18%
CCOC(=O)CNC(=O)N(CCN(Cc1ccccc1)C(=O)NCC(=O)OCC)Cc1ccccc1,98%,0%,9%
